Test [1] deals with S. cerevisiae SK1 pCDA2-eGFP (USY613), sporulating. The test can be described thus: CDA2-GFP sporulation assay sensitivity score (z-score vs DMSO controls); higher = stronger inhibition of sporulation, active = hit call of the paper.
Test [2] deals with S. cerevisiae AD1-9 (efflux-pump deficient), vegetative growth in YPD. The test can be described thus: growth sensitivity score (doubling time z-score vs DMSO controls); higher = slower growth, strongly negative scores also mark growth inhibition (complete suppression), active = hit call of the paper. A digest of the protocol: (§1)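 Rich medium in microtiter plates was seeded with Saccharomyces cerevisiae strains BY4741 and AD1-9 at an OD600 of 0.065, and compounds were added as a 1:100 dilution of DMSO stock. A Tecan GENios reader recorded optical density every 15 min for 24 hours, with eight solvent-only wells in each experiment. Average doubling time was the time to reach a set generation point divided by generation number. The growth sensitivity score was the compound mean minus the solvent-only mean, divided by the solvent-only standard deviation.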

The test system of test [3] is S. cerevisiae BY4741 (wild-type), vegetative growth in YPD. Described as above. The method in brief:
as §1

The record followed here is the supplement of paper PMC3414501.
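Throughout, for CDA2-GFP sporulation assay sensitivity score (z-score vs DMSO controls): active if sensitivity score above 5.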

Turning to `CC(=O)O[C@H]1C[C@@H]2CC[C@@H]3[C@H](CC[C@@]4(C)[C@H]3C[C@H]([N+]3(C)CCCCC3)[C@@H]4OC(C)=O)[C@@]2(C)C[C@@H]1N1CCCCC1` [Vecuronium bromide] (stock concentration (mM, diluted 1:100): 10), in test [1], the “CDA2-GFP sporulation assay sensitivity score” value was 1.32 (inactive). For the same compound, the results for the growth sensitivity score in test [2] and in test [3] were -5.36 and 0.21 (inactive), respectively.
For `Nc1nc(Cl)nc2c1ncn2[C@H]1C[C@H](O)[C@@H](CO)O1` [2-Chloro-2-Deoxyadenosine] (stock concentration (mM, diluted 1:100): 10), the “CDA2-GFP sporulation assay sensitivity score” value in test [1] is 1.98 (inactive). The growth sensitivity score is -1.81 (inactive) in test [2] and -0.67 (inactive) in test [3].
Taken in the same sequence, the figures for `CCCCC1=NC2(CCCC2)C(=O)N1Cc1ccc(-c2ccccc2-c2nnn[nH]2)cc1` [Irbesartan] (stock concentration (mM, diluted 1:100): 10.1) were -0.17 (inactive), -0.82 (inactive) and -0.72 (inactive).
Consider `Cc1c(C(=O)NN2CCCCC2)nn(-c2ccc(Cl)cc2Cl)c1-c1ccc(I)cc1` (stock concentration (mM, diluted 1:100): 10), for which the “CDA2-GFP sporulation assay sensitivity score” value in test [1] is -0.97 (inactive). The growth sensitivity score in test [3] was -2.45.
With `Cc1cccc(C)c1NC(=O)C(C)N` (configuration not stated) [Tocainide] (stock concentration (mM, diluted 1:100): 10), in test [1], the “CDA2-GFP sporulation assay sensitivity score” value is 0.62 (inactive). Further, the growth sensitivity score in test [2] is 1.11 (inactive); in test [3], -0.53 (inactive).
As for `O=C1N[C@H](C(=O)O)CS1` [Procysteine] (stock concentration (mM, diluted 1:100): 10), the “CDA2-GFP sporulation assay sensitivity score” value in test [1] was 0.97 (inactive). Besides, the growth sensitivity score was -2.4 in test [2] and -0.31 (inactive) in test [3].
